From PubChem BioAssay (Tox21) come the findings set out here.

A short description of experiment [1]: qHTS assay to identify small molecule antagonists of the estrogen receptor alpha (ER-alpha) signaling pathway using the BG1 cell line in the presence of 0.1 nM 17-beta-estradiol - cell viability counter screen (AID 1259241). Further: nearly all actives have a fitted effect of over 40% in size. Summed up: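 VM7Luc4E2 cells (endogenous full-length ER-alpha, 4xERE-luciferase), cultured 5 days in charcoal-stripped serum, exposed to compounds with 0.1 nM 17beta-estradiol (final) for 22 hr at 37C. Viability read in same wells as live-cell protease fluorescence after 30 min.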

Experiment [2] can be described thus: qHTS assay to identify small molecule antagonists of the androgen receptor (AR) signaling pathway using the MDA cell line in the presence of 0.5 nM R1881 - cell viability counter screen (AID 1259242). Further: nearly all actives have a fitted effect of over 45% in size. Summed up:
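Live-cell protease activity was measured by CellTiter-Fluor fluorescence after 30 min. Before that, MDA-kb2 MMTV-luciferase cells had 16 hr at 37C without CO2, exposed to test compounds and 0.5 nM R1881 final.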
On the technique in general: In qHTS, concentration-response curves come from the screen itself.

Experiment [3] has as its target Estrogen receptor (Homo sapiens) (UniProt P03372). Put plainly: qHTS assay to identify small molecule antagonists of the estrogen receptor alpha (ER-alpha) signaling pathway using the BG1 cell line in the presence of 0.1 nM 17-beta-estradiol (AID 1259244). Further: nearly all actives have a fitted effect of over 50% in size. Summed up:
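Luciferase luminescence (ONE-Glo, 30 min at room temperature) was read after 22 hr at 37C exposure to compounds plus 17beta-estradiol at 0.1 nM final. Cells were VM7Luc4E2 with endogenous ER-alpha and an ERE-driven luciferase, pre-cultured 5 days in hormone-depleted medium.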

Experiment [4] in a line: qHTS assay to identify small molecule phospholipidosis (PLD) inducers (AID 1259344; active means well fitted curve in the direction sought with a large enough effect; an effect the other way counts as inactive or inconclusive). Put shortly:
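Accumulated phospholipid, stained red by LipidTOX during 24 h compound treatment of HepG2 cells at 37 C, is quantified from images as pit number and intensity, normalised per cell using Hoechst-stained nuclei.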

Experiment [5] in a line: qHTS assay to identify small molecule HDAC inhibitors (AID 1259364). Further: top concentration of the series differs between compounds; nearly all actives have a fitted effect of over 45% in size. Put shortly: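 Luminescence read after 30 min room-temperature HDAC-Glo incubation measures cellular class I/II HDAC activity. Compounds were applied for 2 hr at 37 C to HCT-116 wild-type cells seeded the day before.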
The nature of experiment [6]: qHTS assay to identify small molecule HDAC inhibitors - cell viability counter screen (AID 1259365). Further: series mostly up to about 92 µM; nearly all actives have a fitted effect of over 50% in size. Summed up:
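Wild-type HCT-116 cells, 1,500/well, cultured overnight, then compound-treated 2 h at 37 C. Viability measured as ATP luminescence with CellTiter-Glo after 30 min at room temperature.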

Experiment [7] in a line: qHTS assay to identify small molecule agonists of the sonic hedgehog signaling (Shh) pathway - cell viability counter screen (AID 1259366). Further: nearly all actives have a fitted effect of over 50% in size. Put shortly:
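NIH/3T3-derived Gli1-Luc reporter cells, 2,000 per well, received compound after 4 h and were treated about 23 h at 37C. Viability measured in the same wells by CellTiter-Fluor fluorescence after 1 h.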

Experiment [8] can be described thus: qHTS assay to identify small molecule antagonists of the sonic hedgehog signaling (Shh) pathway - cell viability counter screen (AID 1259367). Further: nearly all actives have a fitted effect of over 55% in size. Summed up:
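CellTiter-Fluor signal in conditioned medium-stimulated 3T3 Gli1-Luc cells, 23 hr compound exposure, 37C.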

Experiment [9] in a line: qHTS assay to identify small molecule agonists of the sonic hedgehog signaling (Shh) pathway (AID 1259368; calls by dose curve;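 further: NIH/3T3-derived 3T3Gli1-Luc cells carrying a stable Gli1-driven firefly luciferase reporter; series mostly up to about 92 µM; nearly all actives have a fitted effect of over 15% in size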). Summed up: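 Luminescence was read after 30 min at room temperature with luciferase reagent. Before that, 3T3Gli1-Luc cells (NIH/3T3 clone, stable Gli1-Luc reporter; 2,000/well) were exposed to compounds for 24 hr at 37C, 5% CO2, compounds being added 4 hr post-plating.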

A short description of experiment [10]: qHTS assay to identify small molecule antagonists of the sonic hedgehog signaling (Shh) pathway (AID 1259369; calls by dose curve; further: nearly all actives have a fitted effect of over 45% in size; further: potency means the concentration at half of the fitted maximal effect). Put shortly: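 Antagonist mode: compound added to 3T3 Gli1-Luc cells followed by conditioned-medium stimulation, 24 h at 37 C, 5% CO2. Inhibition taken as loss of Gli1-driven luciferase luminescence.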
Experiment [11] in a line: qHTS assay to identify small molecule agonists of the androgen receptor (AR) signaling pathway in the presence of an antagonist - cell viability counter screen (AID 1259379).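 Further: MDA-kb2 human breast cancer cells carrying an MMTV luciferase reporter; series mostly up to about 92 µM; nearly all actives have a fitted effect of over 25% in size.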 Summed up: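 Cytotoxicity counter-screen run in the same wells as the nilutamide-challenged (3.0 µM final) AR agonist assay in MDA-kb2 cells. Compounds tested at 15 concentrations for 16 h, 37 °C without CO2; CellTiter-Fluor fluorescence read.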

Experiment [12] can be described thus: qHTS assay to identify small molecule agonists of the estrogen receptor beta (ER-beta) signaling pathway - cell viability counter screen (AID 1259380). Further: nearly all actives have a fitted effect of over 30% in size. Summed up: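 Cell viability counter screen: CellTiter-Glo luminescence (30 min, room temperature) measured in the same wells as the beta-lactamase readout, after 16 hr compound exposure at 37C of ER-beta-bla HEK293T cells in 2% charcoal-stripped FBS medium.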

The nature of experiment [13]: qHTS assay to identify small molecule antagonists of the estrogen receptor beta (ER-beta) signaling pathway - cell viability counter screen (AID 1259382).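 Further: HEK293T cells carrying ER-beta-UAS-bla reporter stimulated with estradiol; series mostly up to about 92 µM; nearly all actives have a fitted effect of over 55% in size.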 Put shortly:
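Cytotoxicity was measured in the same wells by CellTiter-Glo luminescence after 30 min at room temperature. Cells were ER-beta-bla HEK293T in charcoal-stripped serum, given compound together with 1 nM E2 and incubated 16 h at 37C.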

Experiment [14] deals with Estrogen receptor (Homo sapiens) (UniProt P03372). Put plainly: qHTS assay to identify small molecule agonists of the estrogen receptor alpha (ER-alpha) signaling pathway in the presence of an antagonist (AID 1259383; calls by dose curve; further: top concentration of the series differs between compounds; nearly all actives have a fitted effect of over 15% in size). Put shortly:
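Agonist-mode confirmation run in the presence of 10.0nM (final) ICI-182,780 antagonist. The reporter was ERE-driven luciferase in VM7Luc4E2 cells, grown in charcoal-stripped serum. Cells were exposed to 15-concentration compound series for 22hr, then ONE-Glo luminescence was read.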

The nature of experiment [15]: qHTS assay to identify small molecule agonists or antagonists of the thyroid stimulating hormone receptor (TSHR) signaling pathway - wild type cell line counter screen (AID 1259384; calls by dose curve). Summed up: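 Counter screen in untransfected Hek293: compounds (15-point titration, triplicate) plus phosphodiesterase inhibitor Ro20-1724 added after 18 h plating; 30 min RT. Intracellular cAMP via competitive d2/cryptate immunoassay, 1 h incubation.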

Experiment [16] deals with Thyrotropin receptor (Homo sapiens) (UniProt P16473). Put plainly: qHTS assay to identify small molecule antagonists of the thyroid stimulating hormone receptor (TSHR) signaling pathway (AID 1259385; calls by dose curve; further: nearly all actives have a fitted effect of over 20% in size). Summed up: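 Antagonist mode: compound-treated TSHR-expressing HEK293 cells were stimulated with 1.5 ng/mL TSH (final) in presence of Ro20-1724 for 30 min at RT. HTRF cAMP detection after 1 h; each compound tested at 15 concentrations, triplicate.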
Sequence of Thyrotropin receptor (Homo sapiens) (P16473 whole entry, looked up): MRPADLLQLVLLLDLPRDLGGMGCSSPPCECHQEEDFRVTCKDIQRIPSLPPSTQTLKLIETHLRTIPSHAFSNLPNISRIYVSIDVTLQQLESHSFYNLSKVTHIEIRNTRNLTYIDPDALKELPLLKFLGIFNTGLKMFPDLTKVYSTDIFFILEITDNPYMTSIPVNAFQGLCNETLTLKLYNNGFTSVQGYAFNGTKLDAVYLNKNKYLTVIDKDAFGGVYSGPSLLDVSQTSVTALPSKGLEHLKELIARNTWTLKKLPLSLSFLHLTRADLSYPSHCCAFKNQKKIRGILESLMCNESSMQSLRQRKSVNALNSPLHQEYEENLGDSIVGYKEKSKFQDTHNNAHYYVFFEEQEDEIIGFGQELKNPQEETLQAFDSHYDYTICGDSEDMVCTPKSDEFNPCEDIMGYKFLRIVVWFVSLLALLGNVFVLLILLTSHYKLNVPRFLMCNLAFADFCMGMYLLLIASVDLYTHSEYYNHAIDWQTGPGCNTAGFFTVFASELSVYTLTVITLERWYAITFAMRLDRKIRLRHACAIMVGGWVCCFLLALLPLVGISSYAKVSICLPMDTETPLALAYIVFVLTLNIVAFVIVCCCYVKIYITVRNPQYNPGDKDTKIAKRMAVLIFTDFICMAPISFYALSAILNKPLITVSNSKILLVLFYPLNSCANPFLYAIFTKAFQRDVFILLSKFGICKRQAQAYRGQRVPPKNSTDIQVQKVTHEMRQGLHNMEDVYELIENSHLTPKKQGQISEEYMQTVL

The target of experiment [17] is Androgen receptor (Homo sapiens) (UniProt P10275). Kind of experiment: qHTS assay to identify small molecule antagonists of the androgen receptor (AR) signaling pathway using the MDA cell line in the presence of 0.5 nM R1881 (AID 1259243). Further: nearly all actives have a fitted effect of over 50% in size. Put shortly:
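Luminescent reporter readout (ONE-Glo, 30 min, room temperature) after 16 hr co-treatment of MDA-kb2 cells with test compounds and 0.5 nM R1881 final, at 37C without CO2. The MMTV-driven luciferase responds to both AR and GR.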

In experiment [18] the target is Estrogen receptor beta (Homo sapiens) (UniProt Q92731). Kind of experiment: qHTS assay to identify small molecule agonists of the estrogen receptor beta (ER-beta) signaling pathway (AID 1259377; active means well fitted activation curve with a large enough effect in the signal ratio in the repeat runs, not every such curve was filed as active; the % refers to the signal ratio). Summed up:
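ER-beta-UAS-bla HEK293T cells in medium with 2% charcoal-stripped FBS were exposed to compounds for 16 h at 37C. Beta-lactamase reporter activity was read as fluorescence after 2 h with LiveBLAzer B/G FRET substrate at room temperature.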

For experiment [19] the target is unchanged. Kind of experiment: qHTS assay to identify small molecule antagonists of the estrogen receptor beta (ER-beta) signaling pathway (AID 1259378; active means well fitted inhibition curve with a large enough effect in the signal ratio in the repeat runs, not every such curve was filed as active; the % refers to the signal ratio). Put shortly: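 Antagonist mode: compounds added to beta-lactamase reporter HEK293T ER-beta-UAS cells stimulated with E2 (1nM final), 16 hr at 37C. LiveBLAzer B/G FRET substrate, 2 hours room temperature, fluorescence read-out.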

In experiment [20] the target is Androgen receptor (Homo sapiens) (UniProt P10275). Kind of experiment: qHTS assay to identify small molecule agonists of the androgen receptor (AR) signaling pathway in the presence of an antagonist (AID 1259381; calls by dose curve; further: nearly all actives have a fitted effect of over 15% in size). Put shortly:
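Agonist-mode confirmation run against 3.0 uM final nilutamide: compounds titrated at 15 concentrations onto MDA-kb2 MMTV-luciferase reporter cells. Luminescence measured with ONE-Glo following 16 hr incubation, 37C, 0% CO2.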

Structures are written as SMILES. Inconclusive results are not listed. Activity calls are given as the source filed them. Unless noted, the call rests on the fitted dose curve; in most records, active means well fitted curve in the direction sought with a large enough effect in the repeat runs; inconclusive means weak or mixed curves; inactive means no such curve, though single readings can be large; an effect the other way counts as inactive or inconclusive.

Sequence of Estrogen receptor (Homo sapiens) (P03372 whole entry, looked up): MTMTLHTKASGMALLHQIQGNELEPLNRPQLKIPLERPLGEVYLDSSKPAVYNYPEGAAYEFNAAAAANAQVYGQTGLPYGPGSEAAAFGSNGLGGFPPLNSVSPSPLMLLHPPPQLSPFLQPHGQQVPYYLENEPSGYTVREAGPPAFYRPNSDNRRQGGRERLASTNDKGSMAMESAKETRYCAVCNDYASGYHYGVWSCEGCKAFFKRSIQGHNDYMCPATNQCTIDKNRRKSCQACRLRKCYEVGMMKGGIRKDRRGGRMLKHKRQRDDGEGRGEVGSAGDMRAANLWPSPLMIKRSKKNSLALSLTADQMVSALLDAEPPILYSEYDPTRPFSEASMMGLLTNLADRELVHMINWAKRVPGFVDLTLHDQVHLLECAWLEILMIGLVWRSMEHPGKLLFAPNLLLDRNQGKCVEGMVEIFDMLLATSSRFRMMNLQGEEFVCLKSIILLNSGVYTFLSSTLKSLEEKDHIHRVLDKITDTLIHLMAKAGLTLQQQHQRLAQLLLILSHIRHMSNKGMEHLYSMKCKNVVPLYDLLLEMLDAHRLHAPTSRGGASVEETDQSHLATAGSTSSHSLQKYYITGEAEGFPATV
Sequence of Estrogen receptor beta (Homo sapiens) (Q92731 whole entry, looked up): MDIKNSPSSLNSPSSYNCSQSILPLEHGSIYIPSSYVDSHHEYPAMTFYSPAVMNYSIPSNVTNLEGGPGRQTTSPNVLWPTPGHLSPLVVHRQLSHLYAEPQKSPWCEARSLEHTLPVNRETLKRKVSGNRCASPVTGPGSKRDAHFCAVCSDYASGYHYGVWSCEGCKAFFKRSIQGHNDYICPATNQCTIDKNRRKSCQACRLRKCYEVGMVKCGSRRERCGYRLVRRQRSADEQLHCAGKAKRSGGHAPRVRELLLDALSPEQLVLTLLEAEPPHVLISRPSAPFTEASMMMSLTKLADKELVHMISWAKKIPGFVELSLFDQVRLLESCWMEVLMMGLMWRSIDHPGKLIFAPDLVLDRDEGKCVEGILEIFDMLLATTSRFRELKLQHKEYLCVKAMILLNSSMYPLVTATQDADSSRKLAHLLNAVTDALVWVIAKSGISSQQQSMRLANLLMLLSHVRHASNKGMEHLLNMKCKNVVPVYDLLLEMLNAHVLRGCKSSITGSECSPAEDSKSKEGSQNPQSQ
Sequence of Androgen receptor (Homo sapiens) (P10275 whole entry, looked up): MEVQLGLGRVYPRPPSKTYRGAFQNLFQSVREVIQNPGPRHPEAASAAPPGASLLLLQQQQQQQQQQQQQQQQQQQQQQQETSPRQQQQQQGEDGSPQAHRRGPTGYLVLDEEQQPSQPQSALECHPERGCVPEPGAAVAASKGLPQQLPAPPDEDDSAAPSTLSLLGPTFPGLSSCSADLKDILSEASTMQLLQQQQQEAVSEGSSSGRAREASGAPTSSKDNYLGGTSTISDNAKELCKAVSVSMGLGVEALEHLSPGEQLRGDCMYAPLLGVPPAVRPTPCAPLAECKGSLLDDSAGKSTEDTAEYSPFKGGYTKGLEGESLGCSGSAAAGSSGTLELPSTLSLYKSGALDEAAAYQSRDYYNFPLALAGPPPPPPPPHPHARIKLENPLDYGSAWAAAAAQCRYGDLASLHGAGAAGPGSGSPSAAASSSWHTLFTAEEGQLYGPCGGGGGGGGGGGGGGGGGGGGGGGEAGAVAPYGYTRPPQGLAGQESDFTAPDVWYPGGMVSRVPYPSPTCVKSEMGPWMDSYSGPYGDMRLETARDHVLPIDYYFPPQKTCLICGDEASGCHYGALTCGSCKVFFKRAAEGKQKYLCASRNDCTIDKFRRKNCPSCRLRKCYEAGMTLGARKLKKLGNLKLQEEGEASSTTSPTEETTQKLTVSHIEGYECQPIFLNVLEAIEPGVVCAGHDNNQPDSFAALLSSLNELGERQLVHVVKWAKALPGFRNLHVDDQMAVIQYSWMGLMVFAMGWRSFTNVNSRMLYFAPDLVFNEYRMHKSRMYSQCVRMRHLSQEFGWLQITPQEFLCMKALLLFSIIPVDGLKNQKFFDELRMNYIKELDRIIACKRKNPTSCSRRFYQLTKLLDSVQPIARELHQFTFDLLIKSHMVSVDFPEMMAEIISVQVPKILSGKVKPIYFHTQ

Regarding `CCOC(=O)NC(O)C(Cl)(Cl)Cl` (stereo not drawn), the Potency entry in [1], in experiment [2], in experiment [3], in experiment [5], in [6] and in experiment [7] was “inactive” throughout. For the same molecule, the Potency entry in [8], in [9], in experiment [10], in experiment [11], in experiment [12] and in [13] was “inactive” in each case. The Potency entry in experiment [14] and in [16] was “inactive” throughout. The result in [4] and in experiment [15] was inactive.

As to `CCOC(=O)c1cncn1C(C)c1ccccc1` (stereo not drawn), the Potency result in experiment [1], in [2], in experiment [3], in experiment [5], in experiment [6] and in [7] was “inactive” in each case. The Potency entry in experiment [8], in experiment [9], in experiment [10], in experiment [11], in experiment [12] and in [13] was “inactive” throughout. Besides, the Potency entry in experiment [14] and in experiment [16] was “inactive” in each case. For the same molecule, the result in experiment [4] and in experiment [15] was inactive.

`COCc1cnc(C2=NC(C)(C(C)C)C(=O)N2)c(C(=O)O)c1` (stereo not drawn): the Potency entry in [1], in [2], in experiment [17], in experiment [3], in experiment [5] and in experiment [6] was “inactive” throughout. The Potency entry in [7], in experiment [8], in experiment [9], in [10], in experiment [18] and in [19] was “inactive” in each case. The Potency entry in [11], in experiment [12], in experiment [20], in [13], in experiment [14] and in [16] was “inactive” in each case. Moreover, in experiment [15], the call was inactive.

Take `O=C(N[C@H]1CN2CCC1CC2)c1ccc2c(c1)OCCO2`: the Potency entry in experiment [1], in [2], in [17], in [5], in experiment [6] and in experiment [8] was “inactive” each time. Besides, the Potency result in [9], in experiment [10], in experiment [19], in experiment [11], in experiment [12] and in experiment [20] was “inactive” each time. The Potency entry in [13] and in [16] was “inactive” throughout. The call in experiment [15] was inactive.

In the case of `CN1CC[C@]23c4c5ccc(O)c4O[C@H]2[C@@H](O)C=C[C@H]3[C@H]1C5`, the Potency entry in [1], in experiment [2], in [17], in experiment [5], in [6] and in experiment [8] was “inactive” each time. Moreover, the Potency entry in experiment [9], in experiment [11], in [12], in experiment [20], in [13] and in [16] was “inactive” each time. Moreover, the molecule was classed as inactive in experiment [4] and in experiment [15].

On to `CCN(C(C)=O)c1cccc(-c2ccnc3c(C#N)cnn23)c1`, for which the Potency result in [1], in experiment [2], in [3], in experiment [5], in experiment [6] and in [7] was “inactive” throughout. For the same molecule, the Potency entry in experiment [8], in experiment [9], in experiment [11], in [12], in [13] and in experiment [14] was “inactive” each time. Further, the Potency entry in experiment [16] was “inactive”. Moreover, the call in [4] and in experiment [15] was inactive.

Regarding `CC(C)(C)NCC(O)c1ccccc1Cl` (stereo not drawn), the Potency result in experiment [1], in [2], in [3], in experiment [5], in [6] and in [7] was “inactive” throughout. In addition, the Potency entry in experiment [8], in [9], in experiment [10], in experiment [19], in experiment [11] and in experiment [12] was “inactive” throughout. The Potency entry in experiment [13], in [14] and in experiment [16] was “inactive” throughout. Further, the call in experiment [4] and in experiment [15] was inactive.

Turning to `c1ccc2sc(SNC3CCCCC3)nc2c1`, the Potency entry in experiment [1], in experiment [2], in experiment [3], in experiment [5], in experiment [6] and in [7] was “inactive” each time. The Potency result in experiment [8], in experiment [9], in [11], in experiment [12], in experiment [13] and in experiment [14] was “inactive” throughout. Moreover, the Potency result in experiment [16] is “inactive”. In addition, the molecule was classed as inactive in experiment [4] and in [15]. In addition, in [10], the Potency was 61.1 µM (active).
